Compounds without any hit were thinned out: in the full panel of roughly 83,000, 20% have a hit.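 Assay: single dose, 48 h. Readout: percent growth (0 = no net growth; negative = cell death). Active: <10.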 Active and inactive are the calls of the source.
What was measured:
Test in all cases: NCI-60 one-dose screen, 48 h (100 = growth as untreated, 0 = no growth, -100 = all killed)
SR leukemia = conditions: 10 µM unless noted
RPMI-8226 leukemia = conditions: 10 µM
OVCAR-8 ovarian = conditions: 10 µM unless noted
OVCAR-4 ovarian = conditions: 10 µM unless noted
SK-OV-3 ovarian = conditions: 10 µM
OVCAR-3 ovarian = conditions: 10 µM unless noted
HS 578T breast = conditions: 10 µM unless noted
T-47D breast = conditions: 10 µM
BT-549 breast = conditions: 10 µM unless noted
MDA-MB-435 melanoma = conditions: 10 µM unless noted
SW-620 colon = conditions: 10 µM unless noted
MCF7 breast = conditions: 10 µM unless noted
HCT-116 colon = conditions: 10 µM unless noted
KM12 colon = conditions: 10 µM unless noted
IGROV1 ovarian = conditions: 10 µM unless noted
NCI/ADR-RES ovarian = conditions: 10 µM unless noted
OVCAR-5 ovarian = conditions: 10 µM unless noted
HCC-2998 colon = conditions: 10 µM unless noted

Measured: growth

O=C(COc1ccc(/C=C2\CSc3ccccc3C2=O)cc1)c1ccc(Cl)cc1
inactive: SR leukemia 93.1% | RPMI-8226 leukemia 95.8% | OVCAR-8 ovarian 110% | OVCAR-4 ovarian 107% | SK-OV-3 ovarian 107% | OVCAR-3 ovarian 96% | HS 578T breast 109% | T-47D breast 94.8% | BT-549 breast 110% | MDA-MB-435 melanoma 95.6% | SW-620 colon 115% | MCF7 breast 114% | HCT-116 colon 94.1% | KM12 colon 106%

COc1ccc(Sc2ccc3[nH]c(=O)nc(N)c3c2)cc1
inactive: SR leukemia 87.1% | RPMI-8226 leukemia 104% | OVCAR-8 ovarian 98% | OVCAR-4 ovarian 99.7% | SK-OV-3 ovarian 104% | IGROV1 ovarian 109% | OVCAR-3 ovarian 115% | HS 578T breast 106% | NCI/ADR-RES ovarian 103% | T-47D breast 94.3% | BT-549 breast 98.9% | MDA-MB-435 melanoma 99.8% | SW-620 colon 101% | MCF7 breast 100% | HCT-116 colon 99.9% | KM12 colon 108%

COc1ccc(C(=O)COc2cccc(/C=C3\CSc4ccc(C)cc4C3=O)c2)cc1
inactive: OVCAR-8 ovarian 66.4% | OVCAR-4 ovarian 90.2% | SK-OV-3 ovarian 107% | OVCAR-3 ovarian 97.5% | HS 578T breast 110% | T-47D breast 79.7% | BT-549 breast 108% | MDA-MB-435 melanoma 69.5% | MCF7 breast 30.9% | HCT-116 colon 53.1% | KM12 colon 79.6%
active: SR leukemia -7.75% | RPMI-8226 leukemia -23.5% | SW-620 colon -21.5%

COC(=O)c1c2c(c(C)[n+]([O-])c1C)C(=O)C=C(NCc1cccc(Cl)c1)C2=O
active: SR leukemia 1.95% | RPMI-8226 leukemia -31.9% | OVCAR-8 ovarian -14.4% | OVCAR-5 ovarian -87.2% | IGROV1 ovarian -53.9% | OVCAR-3 ovarian -35.7% | HS 578T breast -23.2% | T-47D breast -37.6% | BT-549 breast -82.3% | MDA-MB-435 melanoma -92.1% | SW-620 colon -31.4% | MCF7 breast -61.3% | HCT-116 colon -13.7% | HCC-2998 colon -38.3% | KM12 colon 0.497%

Oc1ccc2ccccc2c1C1NN=C(c2ccccc2)S1 (configuration not stated)
inactive: RPMI-8226 leukemia 19.6% | OVCAR-8 ovarian 15.6% | OVCAR-4 ovarian 22.3% | SK-OV-3 ovarian 15.4% | OVCAR-3 ovarian 35.1% | HS 578T breast 57.7% | NCI/ADR-RES ovarian 19.5% | T-47D breast 20.7% | BT-549 breast 19.5% | MDA-MB-435 melanoma 29.4% | SW-620 colon 40.4% | MCF7 breast 17.2% | HCT-116 colon 16%
active: SR leukemia 2.39%

CC1SC(c2ccc(Cl)cc2)N(CCc2cccs2)C1=O (configuration not stated)
active: SR leukemia -1.75% | RPMI-8226 leukemia -10.3% | OVCAR-8 ovarian 4.04% | OVCAR-4 ovarian 8.71% | SK-OV-3 ovarian 5.5% | IGROV1 ovarian 4.04% | OVCAR-3 ovarian -30.3% | HS 578T breast -16% | NCI/ADR-RES ovarian -11% | T-47D breast 9.51% | BT-549 breast -39.3% | MDA-MB-435 melanoma -37.4% | MCF7 breast 2.74% | HCT-116 colon -5.82% | HCC-2998 colon -1.78% | KM12 colon -12%
inactive: SW-620 colon 12.4%

CCCCCCCCCCCCCCn1c2ccccc2c2c3c(c4c5cc(OC)ccc5oc4c21)C(=O)NC3=O
inactive: SR leukemia 114% | RPMI-8226 leukemia 112% | OVCAR-8 ovarian 103% | OVCAR-5 ovarian 100% | IGROV1 ovarian 106% | OVCAR-3 ovarian 110% | HS 578T breast 95.6% | NCI/ADR-RES ovarian 107% | T-47D breast 104% | BT-549 breast 101% | MDA-MB-435 melanoma 103% | SW-620 colon 104% | MCF7 breast 102% | HCT-116 colon 105% | HCC-2998 colon 107% | KM12 colon 102%

CC(=O)Nc1ccc(Sc2ccc([N+](=O)[O-])o2)cc1
inactive: SR leukemia 26.1% | OVCAR-4 ovarian 23.5% | SK-OV-3 ovarian 120% | IGROV1 ovarian 42.2% | HS 578T breast 46.8% | BT-549 breast 32.6% | MCF7 breast 26.9% | KM12 colon 56.8%
active: RPMI-8226 leukemia 9.87% | OVCAR-8 ovarian -1.51% | OVCAR-3 ovarian -8.53% | T-47D breast -34.3% | MDA-MB-435 melanoma 9.62% | SW-620 colon -76.5% | HCT-116 colon -82%

O=C1c2ccccc2-c2cn(Cc3ccccc3)c3cccc(c23)C1c1cccnc1 (configuration not stated)
active: SR leukemia 8.31% | OVCAR-3 ovarian 2.21% | MDA-MB-435 melanoma 6.45%
inactive: RPMI-8226 leukemia 64.5% | OVCAR-8 ovarian 57.9% | OVCAR-4 ovarian 64.3% | SK-OV-3 ovarian 37.6% | IGROV1 ovarian 54.5% | HS 578T breast 78.1% | NCI/ADR-RES ovarian 26.5% | T-47D breast 43% | SW-620 colon 30.8% | MCF7 breast 12.4% | HCT-116 colon 27.9% | HCC-2998 colon 56.4% | KM12 colon 30.5%

Cc1cccc2c(=O)c3c(sc12)c(NCCNCCO)nc1ccccc13
inactive: OVCAR-8 ovarian 34% | OVCAR-5 ovarian 64.9% | IGROV1 ovarian 16.1% | OVCAR-3 ovarian 45.1% | HS 578T breast 54.5% | NCI/ADR-RES ovarian 45.1% | T-47D breast 44.8% | BT-549 breast 78.4%
active: SR leukemia -44.1% | RPMI-8226 leukemia -34.2% | MDA-MB-435 melanoma 7.39% | SW-620 colon -67% | HCT-116 colon -70.6% | HCC-2998 colon -24.9% | KM12 colon 5.93%

O=C(O)c1ccccc1Oc1cc(-c2ccco2)nc(OCCBr)n1
inactive: SR leukemia 102% | RPMI-8226 leukemia 123% | OVCAR-8 ovarian 103% | OVCAR-4 ovarian 98.5% | SK-OV-3 ovarian 103% | IGROV1 ovarian 106% | OVCAR-3 ovarian 105% | HS 578T breast 98.1% | T-47D breast 101% | BT-549 breast 92.1% | MDA-MB-435 melanoma 101% | SW-620 colon 105% | MCF7 breast 101% | HCT-116 colon 96.5% | HCC-2998 colon 107% | KM12 colon 95.6%

COc1cc(/C=C2\C(=O)Nc3ccccc32)cc(OC)c1O
active: SR leukemia -10.3% | MDA-MB-435 melanoma -25.3%
inactive: RPMI-8226 leukemia 46.6% | OVCAR-8 ovarian 78.5% | OVCAR-4 ovarian 89.1% | SK-OV-3 ovarian 93.5% | IGROV1 ovarian 70.2% | OVCAR-3 ovarian 46.9% | HS 578T breast 18.4% | NCI/ADR-RES ovarian 19.1% | T-47D breast 49.6% | BT-549 breast 74.8% | SW-620 colon 31.5% | MCF7 breast 30.8% | HCT-116 colon 46.4% | HCC-2998 colon 78.8% | KM12 colon 32.2%

O=c1onc(-c2ccccc2)c2ccccc12
inactive: SR leukemia 101% | RPMI-8226 leukemia 98.4% | OVCAR-8 ovarian 103% | OVCAR-4 ovarian 106% | SK-OV-3 ovarian 112% | IGROV1 ovarian 113% | OVCAR-3 ovarian 113% | NCI/ADR-RES ovarian 103% | T-47D breast 97.8% | BT-549 breast 118% | MDA-MB-435 melanoma 105% | SW-620 colon 103% | MCF7 breast 102% | HCT-116 colon 113% | HCC-2998 colon 98.9% | KM12 colon 110%

O/N=C/c1cccs1
inactive: SR leukemia 96.8% | RPMI-8226 leukemia 112% | OVCAR-8 ovarian 98.3% | OVCAR-4 ovarian 115% | SK-OV-3 ovarian 118% | IGROV1 ovarian 108% | OVCAR-3 ovarian 119% | HS 578T breast 116% | NCI/ADR-RES ovarian 121% | T-47D breast 111% | BT-549 breast 112% | MDA-MB-435 melanoma 99.8% | SW-620 colon 104% | MCF7 breast 99.2% | HCT-116 colon 102% | HCC-2998 colon 111% | KM12 colon 110%

CC[Si](CC)(CC)OC1[C@@H](O[Si](CC)(CC)CC)[C@@H](CNC(=O)NC)O[C@H]1n1cnc2c(NC(=O)Nc3ccccc3)ncnc21 (some centres not stated)
inactive: SR leukemia 14.8% | OVCAR-8 ovarian 92.7% | OVCAR-4 ovarian 94.4% | SK-OV-3 ovarian 98.2% | IGROV1 ovarian 73.6% | OVCAR-3 ovarian 66.6% | HS 578T breast 69.9% | NCI/ADR-RES ovarian 91.8% | T-47D breast 89.8% | BT-549 breast 104% | MDA-MB-435 melanoma 65.5% | SW-620 colon 71.6% | MCF7 breast 61.6% | HCT-116 colon 51.9% | HCC-2998 colon 96.5% | KM12 colon 60.8%
active: RPMI-8226 leukemia 3.35%

Cc1nn(CC(=O)O)c2c1C(=O)CC(C)(C)C2
inactive: SR leukemia 89.1% | RPMI-8226 leukemia 99.2% | OVCAR-8 ovarian 104% | OVCAR-4 ovarian 101% | SK-OV-3 ovarian 101% | IGROV1 ovarian 94.1% | OVCAR-3 ovarian 110% | HS 578T breast 102% | NCI/ADR-RES ovarian 99.5% | T-47D breast 104% | BT-549 breast 104% | MDA-MB-435 melanoma 106% | SW-620 colon 117% | MCF7 breast 102% | HCT-116 colon 92.3% | HCC-2998 colon 98.9%

CC(=O)N(CC(O)CO)c1c(I)c(C(=O)NCCO)c(I)c(C(=O)NCC(O)CO)c1I (configuration not stated)
inactive: SR leukemia 77.2% | RPMI-8226 leukemia 102% | OVCAR-8 ovarian 95.9% | OVCAR-4 ovarian 102% | SK-OV-3 ovarian 103% | IGROV1 ovarian 103% | OVCAR-3 ovarian 107% | HS 578T breast 116% | T-47D breast 101% | BT-549 breast 94.3% | MDA-MB-435 melanoma 105% | SW-620 colon 109% | MCF7 breast 104% | HCT-116 colon 97%

O=C(COc1cccc(/C=C2\COc3ccccc3C2=O)c1)c1ccccc1
inactive: OVCAR-8 ovarian 19.1% | OVCAR-4 ovarian 79.2% | SK-OV-3 ovarian 98.7% | OVCAR-3 ovarian 80.3% | T-47D breast 75.3% | BT-549 breast 45.5% | MDA-MB-435 melanoma 43.1% | KM12 colon 31.6%
active: SR leukemia -62.4% | RPMI-8226 leukemia -51.1% | HS 578T breast -28.2% | SW-620 colon -81.7% | HCT-116 colon 3.67%

O=C(c1ccccc1)C(Br)C(Br)c1cccc([N+](=O)[O-])c1 (configuration not stated)
active: SR leukemia -33.3% | RPMI-8226 leukemia -19.4% | IGROV1 ovarian -29.7% | OVCAR-3 ovarian -23.4% | SW-620 colon -100% | HCT-116 colon -91%
inactive: OVCAR-8 ovarian 18.6% | OVCAR-5 ovarian 73.9% | HS 578T breast 91.9% | NCI/ADR-RES ovarian 51.4% | BT-549 breast 74.8% | MDA-MB-435 melanoma 22.5% | MCF7 breast 24.8% | HCC-2998 colon 89.5% | KM12 colon 33.7%

N#Cc1c(-c2cccc(F)c2)cc(-c2ccc(Br)s2)[nH]c1=O
inactive: SR leukemia 40.7% | RPMI-8226 leukemia 73.9% | OVCAR-8 ovarian 83.3% | OVCAR-5 ovarian 102% | IGROV1 ovarian 67.3% | OVCAR-3 ovarian 39.5% | HS 578T breast 69% | NCI/ADR-RES ovarian 44.7% | BT-549 breast 65.7% | SW-620 colon 28.6% | HCT-116 colon 30.8% | HCC-2998 colon 110% | KM12 colon 60.1%
active: MDA-MB-435 melanoma -25.8%

From PubChem BioAssay (NCI)
